# Reference: PubChem BioAssay (Tox21)
# Results filed as inconclusive are left out. Values without a mark were called inactive. Calls follow the shape of the full dose curve.
# Molecular target: Retinoic acid receptor RXR-alpha (Homo sapiens) (UniProt P19793)
# Test: qHTS assay to identify small molecule agonists of the RXR signaling pathway (AID 1159527); also: nearly all actives have a fitted effect of over 35% in size
# Conditions: HEK293T RXRa-UAS-bla, beta-lactamase ratio, 16 h; series mostly up to 35.3 µM; activation: at the top concentration
# Method in brief: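 Reporter activation is measured as beta-lactamase activity via FRET substrate cleavage (emission 460/530 nm) in HEK 293T cells expressing an RXR-alpha-driven bla construct, following 16 hr compound exposure at 37 C.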
# % is scaled to controls: 0 for no effect and ±100 for the full control effect.
# Sequence of Retinoic acid receptor RXR-alpha (Homo sapiens) (P19793 whole entry, looked up): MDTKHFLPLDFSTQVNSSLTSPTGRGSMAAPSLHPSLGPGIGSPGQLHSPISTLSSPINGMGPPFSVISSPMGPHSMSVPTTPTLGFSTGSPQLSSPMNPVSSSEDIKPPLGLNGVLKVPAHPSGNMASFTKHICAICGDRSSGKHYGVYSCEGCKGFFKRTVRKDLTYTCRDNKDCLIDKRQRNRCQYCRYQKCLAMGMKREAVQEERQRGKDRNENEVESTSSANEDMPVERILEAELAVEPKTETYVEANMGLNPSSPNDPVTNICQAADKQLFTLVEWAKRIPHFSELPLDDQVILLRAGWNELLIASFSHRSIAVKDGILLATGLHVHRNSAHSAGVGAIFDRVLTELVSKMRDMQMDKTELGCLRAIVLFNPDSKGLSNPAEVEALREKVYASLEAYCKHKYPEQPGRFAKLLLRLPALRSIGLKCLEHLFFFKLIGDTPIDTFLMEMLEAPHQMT
row,SMILES,activation
1,CCC=O,1.18% [at 76.8 µM]
2,CC(=O)OC/C=C(\C)CC/C=C(\C)CCC=C(C)C,-12.8% [at 76.8 µM]
3,CC(C)OC(=O)c1ccccc1,13.3% [at 76.8 µM]
4,CCCCCCCCCCCCN(CCCCCCCCCCCC)CCCCCCCCCCCC,10.3% [at 76.8 µM]
5,C1CN(CCOCCN2CCOCC2)CCO1,-18.8% [at 76.8 µM]
6,O=C[C@H](O)[C@@H](O)[C@H](O)[C@H](O)CO,-11% [at 76.8 µM]
7,CCOC(=O)c1cccc(N)c1,7.86%
8,CC(C)CCCC(C)N (stereo not drawn),-2.71%
9,C=CCOCC(CC)(CO)COCC=C,3.95% [at 76.8 µM]
10,CCSC(=O)N(CC(C)C)CC(C)C,4.64% [at 76.8 µM]
11,CC(C)CNCC(C)C,-0.413% [at 76.8 µM]
12,CC(C)(O)C#CC(C)(C)O,-4.9% [at 76.8 µM]
13,CC(C)(CC(=O)O)C(=O)O,10.8% [at 76.8 µM]
14,CC(=O)CC(C)C,10.7% [at 76.8 µM]
15,Cc1sccc1Br,1.51%
16,N[C@H]1CN(c2c(F)cc3c(=O)c(C(=O)O)cn(C4C[C@H]4F)c3c2Cl)CC12CC2 (stereo partly drawn),6.43%
17,CC(NC(CCc1ccccc1)C(=O)O)C(=O)N1C(=O)N(C)CC1C(=O)O (stereo not drawn),12.9%
18,Cc1cccn2c(=O)c(-c3nnn[nH]3)cnc12,-0.427% [at 15.8 µM]
19,CCCCC/C=C\CCC=O,0.468% [at 76.8 µM]
20,CCC(C)S (stereo not drawn),0.574% [at 2.71 µM]
21,CC(C)NC(=O)NC(C)C,1.25% [at 76.8 µM]
22,CC(C)NCCCC1(C(N)=O)c2ccccc2-c2ccccc21,3.49%
23,C=C(C)CS(=O)(=O)O,12% [at 76.8 µM]
24,NS(=O)(=O)c1ccc(C(=O)O)cc1,2.4%
25,CCC(C)C1CCCCC1=O (stereo not drawn),0.144% [at 76.8 µM]
26,COc1cc(C(=O)N2CCCCCCC2)cc(OC)c1OC,7.5%
27,CCCCCCCCS(=O)(=O)Cl,4% [at 76.8 µM]
28,O=c1[nH]c(=O)n([C@H]2C[C@H](O)[C@@H](CO)O2)cc1I,13.3%
